# Paper PMC7862700, “An all-to-all approach to the identification of sequence-specific readers for epigenetic DNA modifications on cytosine”
# Key:
# Test in all cases: DAPPL (digital affinity profiling via proximity ligation, sequencing); 10 mM Tris-HCl pH 7.5, 50 mM NaCl, 1 mM DTT, 4% glycerol, room temperature, 30 min; GST-TFs on glutathione beads, 16-mer random dsDNA library, 0.1% formaldehyde crosslink after washing; high values mean tight binding
# [1] = target: T1, FLI1 (Homo sapiens, UniProt Q01543 1-452); details: protein: recombinant; tags: N-terminal GST; dsDNA, one strand shown
# T1 sequence: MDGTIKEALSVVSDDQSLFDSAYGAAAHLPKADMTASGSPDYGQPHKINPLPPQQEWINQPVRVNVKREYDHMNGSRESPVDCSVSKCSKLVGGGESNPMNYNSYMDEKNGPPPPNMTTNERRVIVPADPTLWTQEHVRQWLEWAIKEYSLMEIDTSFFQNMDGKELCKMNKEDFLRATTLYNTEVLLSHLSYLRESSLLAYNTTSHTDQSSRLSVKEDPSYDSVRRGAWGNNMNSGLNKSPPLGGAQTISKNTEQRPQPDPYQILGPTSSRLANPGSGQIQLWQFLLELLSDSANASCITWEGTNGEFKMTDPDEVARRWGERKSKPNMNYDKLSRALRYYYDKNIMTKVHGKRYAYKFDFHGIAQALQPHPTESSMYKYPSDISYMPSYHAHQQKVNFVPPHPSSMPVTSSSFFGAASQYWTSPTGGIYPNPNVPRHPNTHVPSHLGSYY
# In short: (§1)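 Human transcription factors were made in yeast as GST fusions, captured on glutathione beads and barcoded with DNA. With a tag-only sample included, the pool was incubated with 200 nmole of a random double-stranded 16-mer DNA library in Tris/NaCl/DTT/glycerol buffer at room temperature for 30 min, then crosslinked with 0.1% formaldehyde after washing, ligated by proximity, amplified and sequenced. For binding signal, each hexamer's read frequency for a factor is divided by its frequency for the tag-only sample.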
# [2] = target: T2, ELK1 (Homo sapiens, UniProt P19419 1-428); details: protein: recombinant; tags: N-terminal GST; dsDNA, one strand shown
# T2 sequence: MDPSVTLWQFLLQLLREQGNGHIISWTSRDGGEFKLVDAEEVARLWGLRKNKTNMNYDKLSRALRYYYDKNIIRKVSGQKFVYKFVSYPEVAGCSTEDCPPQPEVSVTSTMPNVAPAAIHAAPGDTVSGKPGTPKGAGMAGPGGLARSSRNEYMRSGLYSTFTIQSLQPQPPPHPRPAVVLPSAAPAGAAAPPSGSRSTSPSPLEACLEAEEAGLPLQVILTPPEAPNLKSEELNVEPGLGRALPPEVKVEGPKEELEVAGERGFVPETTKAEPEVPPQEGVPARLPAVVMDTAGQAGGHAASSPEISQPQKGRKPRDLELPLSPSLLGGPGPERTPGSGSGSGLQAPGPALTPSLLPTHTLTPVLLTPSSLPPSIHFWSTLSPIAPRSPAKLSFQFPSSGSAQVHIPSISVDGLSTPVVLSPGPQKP
# In short: as §1
# [3] = target: T3, GABPA (Homo sapiens, UniProt Q06546 1-454); details: protein: recombinant; tags: N-terminal GST; dsDNA, one strand shown
# T3 sequence: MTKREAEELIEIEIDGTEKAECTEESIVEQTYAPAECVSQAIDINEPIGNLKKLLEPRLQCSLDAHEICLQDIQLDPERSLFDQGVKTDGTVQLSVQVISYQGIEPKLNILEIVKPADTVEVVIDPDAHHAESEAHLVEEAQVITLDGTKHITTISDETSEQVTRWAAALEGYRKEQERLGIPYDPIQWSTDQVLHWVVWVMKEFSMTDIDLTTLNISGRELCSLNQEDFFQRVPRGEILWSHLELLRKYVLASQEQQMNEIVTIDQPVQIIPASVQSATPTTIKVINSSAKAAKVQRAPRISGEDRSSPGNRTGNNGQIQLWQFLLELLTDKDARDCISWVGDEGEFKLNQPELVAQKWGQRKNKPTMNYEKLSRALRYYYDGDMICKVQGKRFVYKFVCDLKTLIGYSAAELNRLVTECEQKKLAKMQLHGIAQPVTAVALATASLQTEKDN
# In short: as §1
# [4] = target: T4, ERG (Homo sapiens, UniProt P11308 1-479); details: protein: recombinant; tags: N-terminal GST; dsDNA, one strand shown
# T4 sequence: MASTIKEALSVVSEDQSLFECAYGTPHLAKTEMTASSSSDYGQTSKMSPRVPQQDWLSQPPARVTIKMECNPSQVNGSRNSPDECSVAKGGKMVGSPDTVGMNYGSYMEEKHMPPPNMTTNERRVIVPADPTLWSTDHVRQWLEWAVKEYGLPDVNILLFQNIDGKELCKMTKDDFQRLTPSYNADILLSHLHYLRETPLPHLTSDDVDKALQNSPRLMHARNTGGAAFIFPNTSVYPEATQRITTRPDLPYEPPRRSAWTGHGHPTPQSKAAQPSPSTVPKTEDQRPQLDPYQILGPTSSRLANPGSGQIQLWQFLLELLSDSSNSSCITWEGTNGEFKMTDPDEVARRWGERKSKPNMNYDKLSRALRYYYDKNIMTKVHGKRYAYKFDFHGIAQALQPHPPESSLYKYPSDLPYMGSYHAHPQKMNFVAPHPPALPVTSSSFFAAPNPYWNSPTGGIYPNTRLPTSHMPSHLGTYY
# In short: as §1
# [5] = target: ELF1 (Homo sapiens, UniProt P32519 1-619); details: protein: recombinant; tags: N-terminal GST; dsDNA, one strand shown
# ELF1, sequence (P32519 whole entry): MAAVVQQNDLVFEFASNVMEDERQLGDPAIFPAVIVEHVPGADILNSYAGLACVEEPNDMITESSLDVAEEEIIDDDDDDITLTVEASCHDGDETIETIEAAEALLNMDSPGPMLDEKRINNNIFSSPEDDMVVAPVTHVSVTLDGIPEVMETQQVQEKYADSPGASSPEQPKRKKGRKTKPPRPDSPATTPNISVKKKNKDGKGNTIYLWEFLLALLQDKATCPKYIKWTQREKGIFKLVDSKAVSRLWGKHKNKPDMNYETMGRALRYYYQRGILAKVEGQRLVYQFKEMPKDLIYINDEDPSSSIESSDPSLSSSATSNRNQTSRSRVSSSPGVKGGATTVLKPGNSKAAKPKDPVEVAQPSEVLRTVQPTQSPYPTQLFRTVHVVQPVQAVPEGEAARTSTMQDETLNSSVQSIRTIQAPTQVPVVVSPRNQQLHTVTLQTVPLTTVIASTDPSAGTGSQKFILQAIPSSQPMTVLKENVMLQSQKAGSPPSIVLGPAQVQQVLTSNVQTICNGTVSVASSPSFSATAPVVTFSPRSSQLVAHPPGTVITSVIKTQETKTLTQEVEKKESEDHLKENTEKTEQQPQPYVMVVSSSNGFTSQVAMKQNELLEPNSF
# In short: as §1
# [6] = target: T5, EHF (Homo sapiens, UniProt Q9NZC4 1-300); details: protein: recombinant; tags: N-terminal GST; dsDNA, one strand shown
# T5 sequence: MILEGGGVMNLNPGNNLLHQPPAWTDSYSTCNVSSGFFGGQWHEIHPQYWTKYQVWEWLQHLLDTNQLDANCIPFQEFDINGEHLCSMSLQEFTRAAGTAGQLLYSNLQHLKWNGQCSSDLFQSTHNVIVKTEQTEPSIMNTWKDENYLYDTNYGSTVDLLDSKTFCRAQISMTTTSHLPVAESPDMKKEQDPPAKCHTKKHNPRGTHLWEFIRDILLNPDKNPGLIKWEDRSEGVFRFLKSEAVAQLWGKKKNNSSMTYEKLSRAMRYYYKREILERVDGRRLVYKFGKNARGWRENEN
# In short: as §1
# [7] = target: SPI1 (Homo sapiens, UniProt P17947 1-270); details: protein: recombinant; tags: N-terminal GST; dsDNA, one strand shown
# In short: as §1
# [8] = target: SPIB (Homo sapiens, UniProt Q01892 1-262); details: protein: recombinant; tags: N-terminal GST; dsDNA, one strand shown
# SPIB, sequence (Q01892 whole entry): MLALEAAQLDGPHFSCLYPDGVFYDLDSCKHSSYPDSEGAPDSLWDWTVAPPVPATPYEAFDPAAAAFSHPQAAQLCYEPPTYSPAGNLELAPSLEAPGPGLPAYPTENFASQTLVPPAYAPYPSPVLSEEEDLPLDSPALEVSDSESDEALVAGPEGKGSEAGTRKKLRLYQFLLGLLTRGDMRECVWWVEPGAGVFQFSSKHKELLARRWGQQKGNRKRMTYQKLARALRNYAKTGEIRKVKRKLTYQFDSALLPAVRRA
# In short: as §1
# [9] = target: T6, ELK3 (Homo sapiens, UniProt P41970 1-407); details: protein: recombinant; tags: N-terminal GST; dsDNA, one strand shown
# T6 sequence: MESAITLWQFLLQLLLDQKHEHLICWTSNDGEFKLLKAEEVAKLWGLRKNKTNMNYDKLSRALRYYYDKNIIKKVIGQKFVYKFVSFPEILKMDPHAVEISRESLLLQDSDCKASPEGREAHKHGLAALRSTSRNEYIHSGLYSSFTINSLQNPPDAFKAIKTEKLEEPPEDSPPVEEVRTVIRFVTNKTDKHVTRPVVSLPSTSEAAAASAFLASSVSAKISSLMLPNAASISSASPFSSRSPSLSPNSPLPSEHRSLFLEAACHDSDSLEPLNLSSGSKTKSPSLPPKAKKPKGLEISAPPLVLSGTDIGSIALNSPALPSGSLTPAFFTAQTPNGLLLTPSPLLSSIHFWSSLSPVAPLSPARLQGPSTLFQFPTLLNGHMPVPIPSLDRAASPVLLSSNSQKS
# In short: as §1
# [10] = target: T7, FEV (Homo sapiens, UniProt Q99581 1-238); details: protein: recombinant; tags: N-terminal GST; dsDNA, one strand shown
# T7 sequence: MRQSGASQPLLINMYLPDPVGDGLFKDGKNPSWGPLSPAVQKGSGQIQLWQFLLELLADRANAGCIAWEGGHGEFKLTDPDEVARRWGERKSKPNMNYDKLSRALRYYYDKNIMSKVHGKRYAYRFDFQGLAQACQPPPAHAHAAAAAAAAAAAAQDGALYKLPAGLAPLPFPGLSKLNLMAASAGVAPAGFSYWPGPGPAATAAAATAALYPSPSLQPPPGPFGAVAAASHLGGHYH
# In short: as §1
# [11] = target: ETV5 (Homo sapiens, UniProt P41161 1-510); details: protein: recombinant; tags: N-terminal GST; dsDNA, one strand shown
# ETV5, sequence (P41161 whole entry): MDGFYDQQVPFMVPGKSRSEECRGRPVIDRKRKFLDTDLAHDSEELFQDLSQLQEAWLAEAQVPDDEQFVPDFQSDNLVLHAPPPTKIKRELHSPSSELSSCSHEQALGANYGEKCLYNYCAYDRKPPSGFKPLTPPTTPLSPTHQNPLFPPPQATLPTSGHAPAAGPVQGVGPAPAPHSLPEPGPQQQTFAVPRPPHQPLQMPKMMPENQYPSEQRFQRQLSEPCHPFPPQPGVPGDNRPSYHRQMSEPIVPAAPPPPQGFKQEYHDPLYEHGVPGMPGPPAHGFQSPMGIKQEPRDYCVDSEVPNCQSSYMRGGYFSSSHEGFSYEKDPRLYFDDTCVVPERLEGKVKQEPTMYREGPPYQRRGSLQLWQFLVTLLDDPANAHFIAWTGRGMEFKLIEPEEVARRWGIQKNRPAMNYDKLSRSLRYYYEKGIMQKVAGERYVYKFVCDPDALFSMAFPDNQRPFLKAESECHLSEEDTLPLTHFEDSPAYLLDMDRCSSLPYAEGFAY
# In short: as §1
# [12] = target: HSF1 (Homo sapiens, UniProt Q00613 1-529); details: protein: recombinant; tags: N-terminal GST; chain copies: 3; dsDNA, one strand shown
# HSF1, sequence (Q00613 whole entry): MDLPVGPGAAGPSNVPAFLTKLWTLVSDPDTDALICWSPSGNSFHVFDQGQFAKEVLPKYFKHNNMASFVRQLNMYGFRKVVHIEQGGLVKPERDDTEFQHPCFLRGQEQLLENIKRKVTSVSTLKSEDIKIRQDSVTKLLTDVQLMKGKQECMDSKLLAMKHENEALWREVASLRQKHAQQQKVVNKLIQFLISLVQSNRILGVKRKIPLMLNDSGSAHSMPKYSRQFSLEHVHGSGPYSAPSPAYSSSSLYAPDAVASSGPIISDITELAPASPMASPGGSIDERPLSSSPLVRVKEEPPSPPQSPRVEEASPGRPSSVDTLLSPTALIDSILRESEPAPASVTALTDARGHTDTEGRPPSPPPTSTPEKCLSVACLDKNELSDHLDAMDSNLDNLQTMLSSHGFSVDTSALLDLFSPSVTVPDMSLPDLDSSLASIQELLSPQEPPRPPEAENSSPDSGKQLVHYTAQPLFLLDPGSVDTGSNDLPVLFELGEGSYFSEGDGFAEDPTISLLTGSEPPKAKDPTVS
# In short: as §1
# [13] = target: T8, SPIC (Homo sapiens, UniProt Q8N5J4 1-248); details: protein: recombinant; tags: N-terminal GST; dsDNA, one strand shown
# T8 sequence: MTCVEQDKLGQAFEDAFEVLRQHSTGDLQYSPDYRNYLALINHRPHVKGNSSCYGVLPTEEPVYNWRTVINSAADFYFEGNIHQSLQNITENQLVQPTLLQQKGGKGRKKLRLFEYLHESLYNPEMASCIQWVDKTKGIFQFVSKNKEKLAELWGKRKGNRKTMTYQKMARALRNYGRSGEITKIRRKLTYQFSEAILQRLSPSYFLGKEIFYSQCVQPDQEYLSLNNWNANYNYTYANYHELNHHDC
# In short: as §1
# [14] = target: ELF4 (Homo sapiens, UniProt Q99607 1-663); details: protein: recombinant; tags: N-terminal GST; dsDNA, one strand shown
# ELF4, sequence (Q99607 whole entry): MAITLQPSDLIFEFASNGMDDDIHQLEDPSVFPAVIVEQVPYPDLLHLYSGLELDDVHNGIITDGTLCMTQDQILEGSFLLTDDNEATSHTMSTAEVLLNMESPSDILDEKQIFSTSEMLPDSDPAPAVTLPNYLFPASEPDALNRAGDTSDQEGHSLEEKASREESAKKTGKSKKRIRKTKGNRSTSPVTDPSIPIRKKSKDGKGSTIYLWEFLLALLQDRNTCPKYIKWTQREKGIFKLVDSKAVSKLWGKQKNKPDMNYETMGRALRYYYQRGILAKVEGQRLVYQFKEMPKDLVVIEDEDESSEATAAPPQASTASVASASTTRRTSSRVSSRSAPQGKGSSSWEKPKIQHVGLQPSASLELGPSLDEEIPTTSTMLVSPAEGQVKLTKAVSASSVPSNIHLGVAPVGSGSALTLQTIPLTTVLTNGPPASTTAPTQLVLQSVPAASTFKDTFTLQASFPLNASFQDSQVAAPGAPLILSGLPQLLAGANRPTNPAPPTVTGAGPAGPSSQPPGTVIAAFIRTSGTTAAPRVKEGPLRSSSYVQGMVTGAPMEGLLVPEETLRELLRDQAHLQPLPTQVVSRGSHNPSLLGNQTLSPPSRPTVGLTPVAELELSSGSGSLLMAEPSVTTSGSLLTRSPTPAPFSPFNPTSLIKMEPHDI
# In short: as §1
# [15] = target: T9, ELK4 (Homo sapiens, UniProt P28324-2 1-405); details: protein: recombinant; tags: N-terminal GST; dsDNA, one strand shown
# T9 sequence: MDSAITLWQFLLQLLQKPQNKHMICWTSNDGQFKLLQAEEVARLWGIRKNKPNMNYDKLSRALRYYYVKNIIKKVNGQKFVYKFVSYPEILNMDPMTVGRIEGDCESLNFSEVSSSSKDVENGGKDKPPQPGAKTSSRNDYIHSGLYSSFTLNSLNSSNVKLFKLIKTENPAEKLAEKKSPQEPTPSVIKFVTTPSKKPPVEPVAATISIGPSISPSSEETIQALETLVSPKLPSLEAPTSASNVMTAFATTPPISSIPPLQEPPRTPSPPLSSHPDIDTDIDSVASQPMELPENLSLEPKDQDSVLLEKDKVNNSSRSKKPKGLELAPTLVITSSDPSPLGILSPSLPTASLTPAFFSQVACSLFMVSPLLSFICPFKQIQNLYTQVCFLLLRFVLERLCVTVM
# In short: as §1
# [16] = target: T10, ETV2 (Homo sapiens, UniProt O00321 1-342); details: protein: recombinant; tags: N-terminal GST; dsDNA, one strand shown
# T10 sequence: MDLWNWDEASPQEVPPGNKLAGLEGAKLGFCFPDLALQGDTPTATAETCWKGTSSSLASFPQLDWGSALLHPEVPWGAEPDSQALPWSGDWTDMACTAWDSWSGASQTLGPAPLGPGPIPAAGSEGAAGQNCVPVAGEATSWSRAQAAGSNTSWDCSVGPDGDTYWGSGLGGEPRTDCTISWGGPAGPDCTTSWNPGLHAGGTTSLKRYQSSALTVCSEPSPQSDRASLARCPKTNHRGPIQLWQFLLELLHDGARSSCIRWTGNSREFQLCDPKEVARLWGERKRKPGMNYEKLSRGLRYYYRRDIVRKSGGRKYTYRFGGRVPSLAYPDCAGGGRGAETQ
# In short: as §1
# [17] = target: T11, ELF3 (Homo sapiens, UniProt P78545 1-371); details: protein: recombinant; tags: N-terminal GST; dsDNA, one strand shown
# T11 sequence: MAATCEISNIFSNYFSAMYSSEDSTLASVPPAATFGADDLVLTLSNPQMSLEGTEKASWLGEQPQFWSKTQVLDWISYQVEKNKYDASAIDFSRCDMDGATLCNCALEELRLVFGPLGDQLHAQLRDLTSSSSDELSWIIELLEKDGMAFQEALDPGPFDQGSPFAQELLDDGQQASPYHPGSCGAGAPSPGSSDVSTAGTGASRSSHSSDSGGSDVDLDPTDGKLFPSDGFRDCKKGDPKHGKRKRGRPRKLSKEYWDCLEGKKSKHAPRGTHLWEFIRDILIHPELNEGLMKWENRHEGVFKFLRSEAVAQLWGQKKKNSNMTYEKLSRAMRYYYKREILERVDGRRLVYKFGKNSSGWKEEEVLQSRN
# In short: as §1
# [18] = target: CRX (Homo sapiens, UniProt O43186 1-299); details: protein: recombinant; tags: N-terminal GST; dsDNA, one strand shown
# CRX, sequence (O43186 whole entry): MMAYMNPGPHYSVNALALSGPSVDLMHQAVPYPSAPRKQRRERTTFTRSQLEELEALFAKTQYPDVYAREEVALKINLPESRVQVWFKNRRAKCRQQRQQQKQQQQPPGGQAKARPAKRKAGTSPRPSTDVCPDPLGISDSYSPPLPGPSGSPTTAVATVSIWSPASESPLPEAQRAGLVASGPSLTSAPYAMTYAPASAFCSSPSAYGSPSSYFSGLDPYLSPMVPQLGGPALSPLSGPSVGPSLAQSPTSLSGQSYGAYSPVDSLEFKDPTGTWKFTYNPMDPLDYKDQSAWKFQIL
# In short: as §1
# [19] = target: ETV1 (Homo sapiens, UniProt P50549 1-477); details: protein: recombinant; tags: N-terminal GST; dsDNA, one strand shown
# ETV1, sequence (P50549 whole entry): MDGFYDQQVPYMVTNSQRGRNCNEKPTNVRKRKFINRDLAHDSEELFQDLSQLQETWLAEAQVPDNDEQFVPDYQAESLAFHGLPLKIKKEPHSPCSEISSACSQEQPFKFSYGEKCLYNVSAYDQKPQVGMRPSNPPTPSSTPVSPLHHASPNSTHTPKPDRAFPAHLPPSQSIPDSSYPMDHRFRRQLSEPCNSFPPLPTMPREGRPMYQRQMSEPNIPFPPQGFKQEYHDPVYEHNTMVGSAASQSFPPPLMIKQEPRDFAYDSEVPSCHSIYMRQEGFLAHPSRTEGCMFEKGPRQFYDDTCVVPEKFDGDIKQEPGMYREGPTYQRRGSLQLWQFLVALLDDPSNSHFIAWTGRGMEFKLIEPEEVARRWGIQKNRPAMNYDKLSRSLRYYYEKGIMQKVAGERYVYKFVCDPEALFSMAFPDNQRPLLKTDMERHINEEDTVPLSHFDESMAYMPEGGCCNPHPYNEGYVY
# In short: as §1
sequence,measurement,setting,value
CTCGAA,binding signal,[1],"1.23 fold enrichment (6-mer frequency, TF over GST control)"
same,binding signal,[2],"1.12 fold enrichment (6-mer frequency, TF over GST control)"
same,binding signal,[3],"1.26 fold enrichment (6-mer frequency, TF over GST control)"
same,binding signal,[4],"1.13 fold enrichment (6-mer frequency, TF over GST control)"
same,binding signal,[5],"1.18 fold enrichment (6-mer frequency, TF over GST control)"
same,binding signal,[6],"1.21 fold enrichment (6-mer frequency, TF over GST control)"
same,binding signal,[7],"1.17 fold enrichment (6-mer frequency, TF over GST control)"
same,binding signal,[8],"1.12 fold enrichment (6-mer frequency, TF over GST control)"
same,binding signal,[9],"1.21 fold enrichment (6-mer frequency, TF over GST control)"
same,binding signal,[10],"1.17 fold enrichment (6-mer frequency, TF over GST control)"
same,binding signal,[11],"1.2 fold enrichment (6-mer frequency, TF over GST control)"
same,binding signal,[12],"4.2 fold enrichment (6-mer frequency, TF over GST control)"
same,binding signal,[13],"1.15 fold enrichment (6-mer frequency, TF over GST control)"
same,binding signal,[14],"1.2 fold enrichment (6-mer frequency, TF over GST control)"
same,binding signal,[15],"1.34 fold enrichment (6-mer frequency, TF over GST control)"
same,binding signal,[16],"1.16 fold enrichment (6-mer frequency, TF over GST control)"
same,binding signal,[17],"1.11 fold enrichment (6-mer frequency, TF over GST control)"
same,binding signal,[18],"1.9 fold enrichment (6-mer frequency, TF over GST control)"
same,binding signal,[19],"1.1 fold enrichment (6-mer frequency, TF over GST control)"
